PubChem BioAssay (NCI)
The panel holds about 79,000 compounds, 15% with a hit somewhere; the sample as a whole holds those more often. Active and inactive are the calls of the source. Rule as the data show it: active = growth inhibition above about 70%; inactive = the rest.

How the values were obtained:
[1] = NCI Yeast Anticancer Drug Screen. Data for the rad50 strain (AID 155);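 also: 0% = growth of vehicle-only cultures of the same strain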; conditions: S. cerevisiae rad50 strain growth inhibition; at 50.0 µM; active compounds read high
Procedure, shortened: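 Growth of the mutant yeast was measured after compound exposure and referenced to vehicle-treated cultures.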

[2] = NCI Yeast Anticancer Drug Screen. Data for the mec2-1 strain (AID 157); conditions: S. cerevisiae mec2-1 strain, at 50.0 µM, active compounds read high
Procedure, shortened: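 Mutant yeast (mec2-1) grown with compound; growth inhibition relative to vehicle control reported.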

[3] = NCI Yeast Anticancer Drug Screen. Data for the sgs1 mgt1 strain (AID 161);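 also: 0% = growth of cultures given vehicle only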; conditions: S. cerevisiae sgs1 mgt1 strain, at 50.0 µM, active compounds read high
Procedure, shortened: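 Growth of a repair-deficient yeast mutant was monitored after compound treatment and expressed as inhibition relative to vehicle-treated cultures.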

[4] = NCI Yeast Anticancer Drug Screen. Data for the cln2 rad14 strain (AID 165);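 also: 0% = growth equal to vehicle treated cultures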; conditions: S. cerevisiae cln2 rad14 strain, at 50.0 µM, active compounds read high
Procedure, shortened: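 Readout is yeast growth inhibition versus vehicle-treated controls, using a strain with cln2 and rad14 alterations exposed to compound.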

[5] = NCI Yeast Anticancer Drug Screen. Data for the bub3 strain (AID 167); conditions: S. cerevisiae bub3 mutant strain, at 50.0 µM, active compounds read high
Procedure, shortened: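 Whole-cell yeast assay. The mutant strain was incubated with compounds, and growth inhibition was determined by comparison with vehicle-treated cells.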

[6] = NCI Yeast Anticancer Drug Screen. Data for the mlh1 rad18 strain (AID 175); conditions: S. cerevisiae mlh1 rad18 strain growth inhibition; at 50.0 µM; active compounds read high
Procedure, shortened: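 Genetically defined yeast (DNA repair-deficient) exposed to compounds; growth inhibition determined relative to vehicle.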

Measured: growth inhibition

O=C(O)/C=C\c1cc2c(cc1[N+](=O)[O-])OCO2
inactive: [1] 0.4% | [2] -5.3% | [3] -4.2% | [4] -12.2% | [5] 14.6% | [6] -2.5%

CCCCCC(CSCC)C(=O)/C=C/c1ccccc1 (stereo not given)
inactive: [1] 8.3% | [2] 1.4% | [3] -7% | [4] -1.55% | [5] 18.6% | [6] 5.6%

CC1=C(C)C(=O)C=CC1=O
inactive: [1] 19.9% | [2] 6.3% | [3] 5.3% | [4] -1% | [5] 3.95% | [6] 12%

CCCCCCCC#CC1(CCCC)Sc2ccccc2N1C (stereo not given)
inactive: [1] 15.3% | [2] 6.15% | [3] 0.75% | [4] 8.05% | [5] 6.35% | [6] 19.8%

CCCCn1c(=O)cc(C(=O)O)c2ccccc21
inactive: [1] 1.7% | [2] -12.7% | [3] -0.5% | [4] -9.25% | [5] -7.9% | [6] 0.05%

CN(N)C(=O)NCCCl
inactive: [1] -9.1% | [2] -4.6% | [3] 8.25% | [4] 13.4% | [5] -28% | [6] -1.8%

Nc1ncnc2nc(SC3OC(CO)C(O)C(O)C3O)[nH]c12 (stereo not given)
inactive: [1] 10.2% | [2] -9.65% | [3] 9.9% | [4] -9% | [5] 12.8% | [6] 2.85%

O=[N+]([O-])c1cc(N(c2ccccc2)c2ccccc2)cc([N+](=O)[O-])c1
inactive: [1] 2.05% | [2] -12.4% | [3] -30.4% | [4] 9.95% | [5] -2.8% | [6] -22.6%

CC(=O)CC(=O)Nc1ccc(C(=O)c2ccccc2)cc1
inactive: [1] 8.35% | [2] -41.3% | [3] -13% | [4] 1.5% | [5] 4.5% | [6] -22.2%

NC(=O)NC(=O)/C=C/C(=O)O
inactive: [1] 3.75% | [2] -12.9% | [3] -4.15% | [4] -12.4% | [5] 9.7% | [6] -3.2%

CCCCCCSCCO
inactive: [1] -13.2% | [2] -35% | [3] -11.9% | [4] 23.6% | [5] -30.9% | [6] 2.55%

C/C=C/C=C\C(=O)C1c2cccc(O)c2C(=O)c2c(O)cc(C)cc21 (stereo not given)
inactive: [1] 40.4% | [2] 20.9% | [3] 12.3% | [4] 29.6% | [5] 37.5% | [6] 34.1%

ClC(=Nc1ccccc1)c1cc(Cl)ccn1
inactive: [1] 18.1% | [2] -1.8% | [3] 8.3% | [4] -12.4% | [5] 50% | [6] 8.15%

CCSc1nc(C)c(C)c(=O)[nH]1
inactive: [1] 14.2% | [2] -10.9% | [3] 22.4% | [4] 16% | [5] 21.8% | [6] 12.8%

COC(=O)C1CCC(=O)CC1
inactive: [1] -1% | [2] -0.35% | [3] -9.9% | [4] -19.9% | [5] 2.4% | [6] -3.15%

C=CCNC(=O)C(=O)NCC=C
inactive: [1] 3.65% | [2] -16.2% | [3] -11.2% | [4] -24.6% | [5] -8.25% | [6] 2.1%

CC(C)(CC(=O)Nc1ccccc1)C(=O)O
inactive: [1] -11.8% | [2] -7.05% | [3] -19.4% | [4] -12.1% | [5] -56.9% | [6] -0.4%

CCC(C(N)C(=O)O)C(F)(F)F (stereo not given)
inactive: [1] -19.4% | [2] -32.1% | [3] 1.4% | [4] 4.25% | [5] -22.1% | [6] -6.55%

O=C(O)c1cccc(-c2nn[nH]n2)c1
inactive: [1] 2.75% | [2] 0.5% | [3] -4.55% | [4] -55% | [5] 0.25% | [6] -2.7%

COc1ccc(NC(=O)N2CC3CCN2CC3)cc1
inactive: [1] -7.95% | [2] -10.8% | [3] -12.2% | [4] -21.9% | [5] -12.7% | [6] -16.2%

CC(C)=Cc1cc(CCC/C(C)=C/Cc2c(O)cc(C)c(C(=O)O)c2O)co1
inactive: [1] -9% | [2] -25.9% | [3] -1.75% | [4] -6.55% | [5] -18.9% | [6] -15.2%

O=S(=O)(OC12CCCCC1CN1CCCCC1C2)c1ccc(Br)cc1 (stereo not given)
inactive: [1] 14.6% | [2] 9.5% | [3] -4.1% | [4] -3.1% | [5] 3.7% | [6] 12.8%

COc1ccc(CC(N)C(=O)OCCCl)cc1 (stereo not given)
inactive: [1] 6.65% | [2] -0.4% | [3] 13.8% | [4] 10% | [5] 0.3% | [6] 12%

CCCCONC(N)=O
inactive: [1] -12.2% | [2] -11.1% | [3] -23.4% | [4] 7.75% | [5] -5.15% | [6] -5.95%

CCN(CC)C(=O)CCn1ccc(=O)[nH]c1=O
inactive: [1] -52.4% | [2] -33.4% | [3] -25.8% | [4] 9.55% | [5] -2.75% | [6] -5.35%

COC(=O)c1c(-c2ccc(OC)c(OC)c2)cn(C)c1C
inactive: [1] 19.4% | [2] 12.8% | [3] 21% | [4] -6.15% | [5] 10.5% | [6] 25.2%

COc1cc(OC)c(NC(=O)/C=C/c2ccccc2)cc1Cl
inactive: [1] -3.45% | [2] -75.7% | [3] 7.85% | [4] -21.4% | [5] 11.2% | [6] 21%

COC1(OC)C(c2ccc(Cl)cc2)C(C#N)(C#N)C1(OC)OC (stereo not given)
inactive: [1] -7.25% | [2] -13.2% | [3] -14.2% | [4] -48.4% | [5] -1.15% | [6] -7.45%

CN(C)C1=NS(=O)(=O)N=C(N(C)c2ccccc2)O1
inactive: [1] 14.5% | [2] 6.65% | [3] 6.45% | [4] 16.8% | [5] 8.15% | [6] 10.5%

CCOc1ccc(N2CC(=O)N3CCCC(c4ccccc4)N3C(=O)C2)cc1 (stereo not given)
inactive: [1] -23.7% | [2] -10.9% | [3] 13.4% | [4] 4.9% | [5] 12.1% | [6] 8.55%

CCc1nc(N)nc(-c2nc(N)nc(CC)c2C)c1C
inactive: [1] 10.8% | [2] -2.4% | [3] -8.4% | [4] -7.8% | [5] -29.4% | [6] 15.8%

N#CCN1c2ccccc2CCC1Cl (stereo not given)
inactive: [1] -10.9% | [2] -17.6% | [3] -5.05% | [4] -7.45% | [5] 11.2% | [6] 12.4%

O=C(Cc1ccccc1)NC(CSCc1ccccc1)C(=O)O (stereo not given)
inactive: [1] 9.85% | [2] 19.2% | [3] -15% | [4] -39.1% | [5] 10.8% | [6] 40.2%

CC1SC2(C(=O)Nc3ccccc32)N(c2ccc(Cl)cc2)C1=O (stereo not given)
inactive: [1] 21.6% | [2] 10.3% | [3] -12.4% | [4] 23.9% | [5] 60.5% | [6] 10.7%

CC(=O)C=NCC(=O)O
inactive: [1] -2.45% | [2] -3.4% | [3] -32.2% | [4] -24.8% | [5] -26.6% | [6] -8.8%

Cc1ccc(C)c(NC(=O)C(=O)C(C2C(C)CC(=O)C2CC(=O)O)[N+](=O)[O-])c1 (stereo not given)
inactive: [1] 7.05% | [2] 10.9% | [3] -8.05% | [4] 10.8% | [5] 6.6% | [6] 1.7%

CCO/C=C\C(OCC)OCC
inactive: [1] 3.55% | [2] -8.95% | [3] 3.1% | [4] -15.2% | [5] 18.2% | [6] -0.6%

O=S1OC(c2ccccc2)C(c2ccccc2)O1 (stereo not given)
inactive: [1] -2.1% | [2] -10.5% | [3] -4.55% | [4] 11.8% | [5] -1.45% | [6] -7.7%

Cn1c(SCc2ccc(F)cc2)nnc1C12CC3CC(CC(C3)C1)C2
inactive: [1] -32.2% | [2] -12.2% | [3] -22.6% | [4] -1.95% | [5] -17.4% | [6] -48.1%

NC(=O)Cc1cc2c(cc1CO)OCO2
inactive: [1] 3.85% | [2] 1.8% | [3] 2.45% | [4] 7.9% | [5] -13.3% | [6] 5.55%

COC1OCC(O)C(O)C1OC (stereo not given)
inactive: [1] -11% | [2] -13.4% | [3] -16.2% | [4] -25.1% | [5] -8.55% | [6] -19.1%

N#CC1=C(O)NC(O)=C(C#N)C12C(=O)Nc1ccccc12
inactive: [1] 4.1% | [2] 2.85% | [3] 2.05% | [4] 3.15% | [5] 13.2% | [6] 10.3%

CCCC(C)OC(=O)CC(c1ccccc1)N1CCCCC1 (stereo not given)
inactive: [1] 41.7% | [2] -10.1% | [3] 23.4% | [4] -23.6% | [5] 40.2% | [6] 26.5%

O=C(NC(Cc1ccccc1)C(=O)O)c1ccccc1 (stereo not given)
inactive: [1] 4% | [2] 4.9% | [3] 24.1% | [4] -1.6% | [5] 6.7% | [6] 1.55%

CCOC(=O)C(O)(NC(=O)c1ccc(F)cc1)C(F)(F)F (stereo not given)
inactive: [1] 12.2% | [2] 1.85% | [3] -9.9% | [4] 17.1% | [5] -10.2% | [6] -23.9%
